High-throughput results from PubChem BioAssay.
KCNQ2 enhance: enhances the rat KCNQ2 potassium channel; AID 2239; O88943; B-score at 10 µM; CHO-K1 KCNQ2, FluxOR thallium flux fluorescence; stronger effect = higher value; actives 0.54% (n = 310,000);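 active = fluorescence ratio B-score at least 3 SD of library B-scores, with initial fluorescence B-score within 3 of them, cut at about 5.3 in these data; same plate scores as AID 2156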;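 note: B-score of peak minus minimum over baseline fluorescence ratio after K+ and Tl+ stimulus; positive B-score means potentiation of KCNQ2 with more thallium influx and brighter signal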
KCNQ2 inh: inhibitors of rat KCNQ2 potassium channel; O88943; CHO-K1 KCNQ2, FluxOR thallium flux, 20 min; stronger effect = lower value; B-score at 10 µM; actives 1.1% (n = 310,000);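 active = fluorescence ratio B-score at most minus 3 library SDs, with starting brightness B-score within 2 library SDs, cut at about -5.5 in these data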
Kir21 conf inh: confirmation of mouse Kir2.1 potassium channel inhibitors; shares compounds with KCNQ2 enhance; actives 41% (n = 2,300); Kir2.1-expressing cells, FluxOR thallium flux fluorescence; stronger effect = lower value; Tl flux remaining, % of negative control (stronger effect = lower value), % at 10 µM;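 active = Primary-screen hit whose thallium flux fell at least 3 control SD below untreated wells in both duplicates, with normal baseline fluorescence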;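 note: 0% = blank wells without stimulus and 100% = stimulated no-compound controls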
HEK293 Tl flux: alters thallium flux in parental HEK293 cells, Kir2.1 counter-screen | shares compounds with KCNQ2 enhance | FluxOR thallium flux fluorescence; 0% = unstimulated blank wells | FluxOR signal as % of negative control (100 = no effect), % at 10 µM | actives 19% (n = 2,300) | AID 2105;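 active = dye signal at least 3 control SD above or below untreated wells in both duplicates, raw fluorescence within 3, either direction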;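 note: percent is based on the flux ratio of peak minus minimum fluorescence over baseline F0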
CHO-K1 Tl ctr: counter-screen for KCNQ2 potentiators: effect in parental CHO-K1 cells. shares compounds with KCNQ2 enhance. FluxOR thallium flux fluorescence; zero = vehicle mean+3SD, 100% = vehicle-minus-blank window. activity increase over 3SD of controls, % at 10 µM. actives 43% (n = 1,200). AID 2282;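 active = signal rise of at least 3 SD above the untreated control mean, in both duplicate wells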;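 note: counter screen of KCNQ2 potentiator hits so any rise reflects channel-independent effects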
KCNQ1 pot spec: selectivity of KCNQ2 potentiators: effect on human KCNQ1 | CHO KCNQ1 stable, FluxOR thallium flux fluorescence; beyond 3SD, as % of vehicle-control signal | shares compounds with KCNQ2 enhance | activation over 3SD threshold, % at 10 µM | AID 2283 | actives 28% (n = 1,200);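 active = fluorescence ratio rise of at least 3 SD of vehicle wells above their mean, in both replicate wells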;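 note: 0% = vehicle mean plus 3 SD and 100% = vehicle minus unstimulated blank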
KCNQ2 pot conf: confirmation of rat KCNQ2 potassium channel potentiators | shares compounds with KCNQ2 enhance | CHO-KCNQ2 cells, FluxOR thallium flux fluorescence | potentiation, less the hit threshold, % at 10 µM | actives 68% (n = 1,200) | AID 2287;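 active = fluorescence ratio rising 3 SD or more over the vehicle control mean in both replicates, plus primary screen hit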;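 note: peak minus minimum thallium fluorescence divided by baseline after K/Tl stimulus; 0% = vehicle mean plus 3 SD and 100% = vehicle minus unstimulated blank difference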
Kir21 spec: tests whether KCNQ2 potentiators also affect mouse Kir2.1; shares compounds with KCNQ2 enhance; HEK293 Kir2.1, FluxOR thallium flux fluorescence; activity over 3SD threshold, % at 10 µM; actives 2% (n = 1,200); AID 2345;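 active = fluorescence ratio rise of at least 3 SD above the vehicle-control mean, seen in both replicates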;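 note: 0% = vehicle mean plus 3 SD and 100% = vehicle minus no-stimulus blank window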
KCNQ2 W236L MoA: KCNQ2 potentiators acting on retigabine-insensitive rat KCNQ2 W236L mutant. actives 10% (n = 940). CHO KCNQ2-W236L, automated patch clamp current. shares compounds with KCNQ2 enhance. current increase over 3SD of negative controls (%), stronger effect = higher value, % at 25 µM. AID 2558;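 active = current increase at least 3 SD of the untreated controls above them in both duplicate recordings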
Target sequence (O88943 whole entry W236L, looked up): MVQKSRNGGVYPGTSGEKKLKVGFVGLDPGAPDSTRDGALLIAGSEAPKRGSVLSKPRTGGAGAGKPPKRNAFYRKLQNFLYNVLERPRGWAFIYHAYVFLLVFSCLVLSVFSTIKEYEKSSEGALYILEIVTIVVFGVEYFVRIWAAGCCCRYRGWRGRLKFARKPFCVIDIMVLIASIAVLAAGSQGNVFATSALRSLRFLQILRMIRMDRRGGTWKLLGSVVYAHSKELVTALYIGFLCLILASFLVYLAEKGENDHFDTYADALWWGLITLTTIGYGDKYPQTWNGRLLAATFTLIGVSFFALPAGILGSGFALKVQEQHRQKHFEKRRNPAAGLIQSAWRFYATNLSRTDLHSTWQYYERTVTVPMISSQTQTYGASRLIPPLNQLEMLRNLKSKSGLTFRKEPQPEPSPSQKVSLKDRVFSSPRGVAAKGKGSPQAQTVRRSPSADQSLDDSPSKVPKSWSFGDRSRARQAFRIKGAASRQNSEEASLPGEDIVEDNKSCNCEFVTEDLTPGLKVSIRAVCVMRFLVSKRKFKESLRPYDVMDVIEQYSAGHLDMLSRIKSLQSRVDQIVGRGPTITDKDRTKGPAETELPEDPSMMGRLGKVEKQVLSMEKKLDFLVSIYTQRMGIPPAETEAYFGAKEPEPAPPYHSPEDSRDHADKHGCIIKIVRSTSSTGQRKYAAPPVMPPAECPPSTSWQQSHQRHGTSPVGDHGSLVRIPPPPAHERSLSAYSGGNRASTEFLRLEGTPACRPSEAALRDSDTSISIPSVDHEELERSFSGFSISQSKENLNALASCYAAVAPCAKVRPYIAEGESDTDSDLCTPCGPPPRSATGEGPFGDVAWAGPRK
An asterisk follows results filed as active. The list is not random: actives were taken first. Their share in the collection is about 1.6%.

Results for S=c1[nH]cnc2scc(-c3ccc(Cl)cc3)c12 ?
KCNQ2 enhance: 9.6*; KCNQ2 inh: inactive; Kir21 conf inh: inactive; HEK293 Tl flux: 142%*; CHO-K1 Tl ctr: -5; KCNQ1 pot spec: -4; KCNQ2 pot conf: 14*; Kir21 spec: -31; KCNQ2 W236L MoA: inactive

How did Cc1cc(NC(=O)CSCC(=O)OC(C)C(=O)N(C)Cc2ccccc2)no1 (stereo not given) do in these assays?
KCNQ2 enhance: 1.3; KCNQ2 inh: inactive

Results for CCn1c(SCC(=O)N/N=C/c2ccccc2OCC(=O)O)nnc1-c1ccc(C)cc1 ?
KCNQ2 inh: inactive

Results for CCS(=O)(=O)N1Cc2ccccc2CC1C(=O)NC(C)C12CC3CC(CC(C3)C1)C2 (stereo not given) ?
KCNQ2 inh: inactive

Results for COc1ccc(S(=O)(=O)N2CCCCCC2)cc1C(=O)N(C)Cc1ccc(C)cc1 ?
KCNQ2 inh: inactive

How did O=C(O)CCC(=O)NCCc1cccc(Cl)c1 do in these assays?
KCNQ2 inh: inactive

Results for Cc1cccc(NC(=S)NC(=O)c2ccc(Br)o2)c1C ?
KCNQ2 enhance: 8.4*; KCNQ2 inh: inactive; Kir21 conf inh: inactive; HEK293 Tl flux: 148%*; CHO-K1 Tl ctr: 47*; KCNQ1 pot spec: -1; KCNQ2 pot conf: 28*; Kir21 spec: -21; KCNQ2 W236L MoA: inactive

What do the screens show for `Cc1ccc(-c2cc(-c3ccccc3)[nH]c(=S)c2C#N)cc1`?
KCNQ2 enhance: 4.9; KCNQ2 inh: inactive

What do the screens show for `Cc1[nH]n(-c2ccccc2)c(=O)c1/C=N/NC(=O)C(C)C`?
KCNQ2 inh: inactive

Results for CCCn1cnc2c(=S)nc(N)[nH]c21 ?
KCNQ2 enhance: 0.29; KCNQ2 inh: inactive

Results for CC(=O)c1cccc(NC(=O)C2CCN(C(=O)c3cccs3)CC2)c1 ?
KCNQ2 enhance: 1.1; KCNQ2 inh: inactive

How did Cc1ccc(NC(=O)CSCC(=O)Nc2ccccc2N2CCCC2)cc1 do in these assays?
KCNQ2 enhance: 1.4; KCNQ2 inh: inactive; Kir21 conf inh: 74%*; HEK293 Tl flux: 74%*

How did Cc1ccc(/C(N)=N/OC(=O)Cc2ccccc2)cc1 do in these assays?
KCNQ2 inh: inactive

How did CCOC(=O)Nc1c(O)ccc2oc(C)c(-c3ccccc3)c12 do in these assays?
KCNQ2 enhance: 3.3; KCNQ2 inh: inactive; Kir21 conf inh: 28%*; HEK293 Tl flux: inactive

Results for COC(=O)C1(C(F)(F)F)C2C=CC(C2)N1S(=O)(=O)c1ccc(C)cc1 (stereo not given) ?
KCNQ2 inh: inactive

Results for CCOc1ccc(Oc2ccccc2NC(=O)CN2C(=O)NC3(CCCC3)C2=O)cc1 ?
KCNQ2 enhance: 5.9*; KCNQ2 inh: inactive; Kir21 conf inh: inactive; HEK293 Tl flux: inactive; CHO-K1 Tl ctr: -7; KCNQ1 pot spec: -18; KCNQ2 pot conf: 26*; Kir21 spec: -39; KCNQ2 W236L MoA: inactive

Results for O=[N+]([O-])c1ccccc1NC1CCN(Cc2ccccc2)CC1 ?
KCNQ2 enhance: 0.74; KCNQ2 inh: inactive; Kir21 conf inh: 33%*; HEK293 Tl flux: inactive

What do the screens show for `COc1ccc(NC(=O)CCCC(=O)c2ccccc2)c(OC)c1`?
KCNQ2 inh: inactive

How did O=C(CN(C(=O)CCC(=O)Nc1ccccn1)c1ccc(F)cc1)NCc1ccc(F)cc1 do in these assays?
KCNQ2 inh: inactive

Results for COc1cccc(C(C)NC(=S)NCc2ccc(F)cc2)c1 (stereo not given) ?
KCNQ2 enhance: 3.2; KCNQ2 inh: inactive; Kir21 conf inh: 48%*; HEK293 Tl flux: inactive

Results for COc1ccc2[nH]c(C(=O)Nc3ccc4c(c3)OCO4)cc2c1 ?
KCNQ2 inh: inactive

What do the screens show for `Cc1ccccc1-c1nc(C#N)c(N2CCCCC2)o1`?
KCNQ2 inh: inactive

How did CNS(=O)(=O)/C=C/c1ccccc1 do in these assays?
KCNQ2 enhance: 16*; KCNQ2 inh: inactive; Kir21 conf inh: inactive; HEK293 Tl flux: inactive; CHO-K1 Tl ctr: -4; KCNQ1 pot spec: -28; KCNQ2 pot conf: -16; Kir21 spec: -33

How did CC(/C=N/n1c(C2CCCCC2)n[nH]c1=S)=C\c1ccccc1 do in these assays?
KCNQ2 enhance: 8.3*; KCNQ2 inh: inactive; Kir21 conf inh: inactive; HEK293 Tl flux: inactive; CHO-K1 Tl ctr: 92*; KCNQ1 pot spec: 23*; KCNQ2 pot conf: -15; Kir21 spec: -26

What do the screens show for `Nc1nc(SCC(=O)Nc2ccccc2Sc2ccc(Cl)cc2)n[nH]1`?
KCNQ2 enhance: 6.2*; KCNQ2 inh: inactive; Kir21 conf inh: inactive; HEK293 Tl flux: inactive; CHO-K1 Tl ctr: 23*; KCNQ1 pot spec: -18; KCNQ2 pot conf: 9.1*; Kir21 spec: -53; KCNQ2 W236L MoA: inactive

What do the screens show for `CCNc1nc(SC(C)C(=O)Nc2ccccc2)nc(N2CCOCC2)n1` (stereo not given)?
KCNQ2 enhance: 0.37; KCNQ2 inh: inactive

What do the screens show for `O=c1[nH]cnc2scc(-c3ccsc3)c12`?
KCNQ2 enhance: 2.3; KCNQ2 inh: inactive

Results for O=c1c(-c2ccc(Cl)cc2)[n+]([O-])c2ccccc2n1O ?
KCNQ2 enhance: 6.3*; KCNQ2 inh: inactive; Kir21 conf inh: inactive; HEK293 Tl flux: 220%*; CHO-K1 Tl ctr: -12; KCNQ1 pot spec: -23; KCNQ2 pot conf: -2; Kir21 spec: -43; KCNQ2 W236L MoA: inactive

How did COc1ccc(Nc2c3c(nc4ccccc24)CCCC3)cc1OC do in these assays?
KCNQ2 enhance: 1.4; KCNQ2 inh: inactive

What do the screens show for `Oc1c(CN2CCOCC2)cc(-c2ccccc2)cc1CN1CCOCC1`?
KCNQ2 inh: inactive

What do the screens show for `CC(C)C1CCN(C(=O)C2CCC(=O)N(CCc3ccc(Cl)cc3)C2)CC1` (stereo not given)?
KCNQ2 inh: inactive
